Measurements: PubChem BioAssay AID485313 (National Center for Advancing Translational Sciences (NCATS), 2010)
About 7,600 (2.4%) of roughly 320,000 compounds were called active. Where a call stands in place of a potency, no number is given. Another 3% or so got no clear call; they are omitted. Calls follow the shape of the dose curve; as a rule, active = well fitted activation curve with a large enough effect; inconclusive = small, poorly fitted or top-dose-only effect; inactive = no such curve, though single readings can be large or run the other way. Only a selection was taken, and actives are over-represented in it overall.
Potency is read from the fitted curve at half-maximal effect.

Assay: qHTS Assay for NPC1 Promoter Activators; also: nearly all actives have a fitted effect of over 60% in size;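 as to activation: reporter is driven by a mutant NPC1 promoter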
Conditions: Huh7 NPC1 promoter luciferase reporter, 24 h; series mostly up to 9.22 µM
How it was run: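 Huh7 cells stably carrying NPC1 promoter–luciferase, plated in Opti-MEM with 10% FBS for 2 h, were exposed to compound in DMSO for 24 h at 37 °C; luciferase reagent was added for 10 min and luminescence read.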
For `CC(=O)c1ccc(OCCCC(=O)Nc2ccc(C)c(S(=O)(=O)N3CCOCC3)c2)cc1`, the Potency was “inactive”.
For `O=C(COC(=O)c1ccc(Oc2ccccc2)cc1)Nc1nnc(-c2ccccc2)o1`, the Potency was “inactive”.
For `S=C1NC(c2ccccc2)=NCN1c1ccc(Br)cc1`, the Potency was “inactive”.
For `CNS(=O)(=O)c1ccc(NC(=O)Nc2ccc3c(c2)OCO3)cc1`, the Potency was 2510 nM (active).
For `CCN(CC(=O)Nc1ccc(OC)cc1)C(=O)c1ccc(=O)n(Cc2ccccc2)n1`, the Potency was “inactive”.
In the case of `Cc1nc(Cl)cc(N/N=C/c2ccccc2)n1`, the Potency is reported as “inactive”.
In the case of `Cc1ccc(OCC(=O)Nc2nnc(-c3ccco3)s2)cc1`, the Potency is reported as “inactive”.
With `Cc1cc2c(=O)n(C)c(SCC(=O)c3cc4ccccc4o3)nc2s1` the Potency was “inactive”.
With `CCC(=O)Nc1ccc(-c2ccc(N3CCCCC3)nn2)cc1` the Potency was 2240 nM (active).
In the case of `CCSc1nnc(NC(=O)c2ccc(C)cc2)s1`, the Potency is reported as 1120 nM (active).
In the case of `Nc1ccc(-c2nnc(-c3ccc(-c4ccccc4)cc3)o2)cc1`, the Potency is reported as 4470 nM (active).
For `CCc1ccc2oc(-c3ccc(N)cc3)nc2c1`, the Potency was 708 nM (active).
With `CCCN(CC1CC1)C(=S)NC(=O)c1ccccc1Br` the Potency was “inactive”.
In the case of `CC(=O)CCC(=O)c1ccc2ccccc2c1`, the Potency is reported as “inactive”.
In the case of `CC1(C)CC(=O)C=C(c2ccc(Cl)c(C(F)(F)F)c2)C1`, the Potency is reported as “inactive”.
In the case of `Cc1cc(C(=O)COC(=O)CCCN2C(=O)c3ccccc3C2=O)c(C)n1C`, the Potency is reported as “inactive”.
For `COc1ccc(-c2nnc3ccc(SCc4ccccc4)nn23)cc1`, the Potency was “inactive”.
For `Cc1cc(C)cc(NC(=O)N2CCCCCCC2)c1`, the Potency was “inactive”.
With `O=C(COC(=O)c1ccncc1)c1ccccc1` the Potency was “inactive”.
With `COc1ccc(NC(=O)CSc2nnc(C3CC3)n2C)cc1S(=O)(=O)N1CCCCC1` the Potency was “inactive”.
With `CCN(CC(=O)NCCc1ccccc1)S(=O)(=O)c1ccc(C)cc1` the Potency was “inactive”.
For `CC(=O)Nc1ccc(-c2nc3ccccc3o2)cc1`, the Potency was 1120 nM (active).
In the case of `CCOC(=O)c1cc2ccccc2n1CC(=O)c1ccccc1`, the Potency is reported as “inactive”.
In the case of `O=C(/C=C(O)/C=C/c1ccc(O)cc1)/C=C/c1ccc(O)cc1`, the Potency is reported as “inactive”.
In the case of `Cc1ccc(C(=O)O/N=C(\N)c2ccccn2)cc1Cl`, the Potency is reported as 1580 nM (active).
For `COc1ccccc1N1CCN(CC(=O)Nc2ccnn2C2CCCC2)CC1`, the Potency was “inactive”.
In the case of `Cc1ccccc1C(=O)NC(=S)Nc1ccc(N2CCN(C(=O)c3ccccc3)CC2)cc1`, the Potency is reported as “inactive”.
In the case of `O=C(NCCc1ccccc1)c1ccc2c(c1)N(Cc1ccccc1)CCS2`, the Potency is reported as “inactive”.
In the case of `COc1ccc(C(=O)Nc2ccc(N3CCC(C)CC3)cc2)cc1Br`, the Potency is reported as “inactive”.
In the case of `CC(C)CC(=O)N/C(N)=N/c1nc2ccccc2s1`, the Potency is reported as 501 nM (active).
With `Nc1ncc(-c2cc3ccccc3oc2=O)s1` the Potency was 2510 nM (active).
In the case of `COc1cc2ccccc2cc1C(=O)Nc1ccccc1C`, the Potency is reported as “inactive”.
For `O=C(Nc1cc(C(F)(F)F)ccc1Cl)C(=O)N1CCCCC1`, the Potency was “inactive”.
With `N/C(=N\OC(=O)c1ccc([N+](=O)[O-])cc1)c1ccccn1` the Potency was 355 nM (active).
With `Cc1ccc(Cl)cc1NC(=O)c1ccccn1` the Potency was “inactive”.
With `COc1cccc(C(=O)Nc2cccnc2)c1OC` the Potency was “inactive”.
In the case of `Cc1cc(O)cc(O)c1C(=O)Cc1cnn(-c2ccccc2)c1`, the Potency is reported as “inactive”.
With `Cc1cnc(NC(=O)c2ccccn2)s1` the Potency was 447 nM (active).
With `Brc1ccc(-c2noc(-c3ccccc3)n2)o1` the Potency was 2240 nM (active).
In the case of `CCCCN(C(=O)c1ccc2ccccc2c1)c1c(N)n(CCCC)c(=O)[nH]c1=O`, the Potency is reported as “inactive”.
In the case of `O=S(=O)(c1ccc(SCc2ccc(Br)cc2)nc1)N1CCOCC1`, the Potency is reported as “inactive”.
In the case of `Cc1ccc(F)cc1NC(=O)CSCc1c(C)noc1C`, the Potency is reported as “inactive”.
With `CC(C(=O)NC1CCCC1)N1CCN(S(=O)(=O)c2ccccc2Cl)CC1` (centres undefined) the Potency was “inactive”.
For `COc1ccc(C2Nc3ccccc3C(=O)N2Cc2ccccc2)cc1Cn1nnc2ccccc21` (centres undefined), the Potency was “inactive”.
With `Cn1c(SCC(=O)Nc2nccs2)nnc1-c1cccnc1` the Potency was “inactive”.
With `O=C(OCc1cc(=O)n2ccsc2n1)C1(c2ccc(Cl)cc2)CC1` the Potency was “inactive”.
In the case of `O=C(Cc1cccs1)Nc1ccc([N+](=O)[O-])cc1`, the Potency is reported as “inactive”.
With `COc1ccc(-c2nc(SCC(=O)N3CCCC3)n[nH]2)cc1` the Potency was “inactive”.
In the case of `Cc1ccc(/C=N/NC(=O)c2cc3ccccc3cc2O)o1`, the Potency is reported as “inactive”.
With `COc1ccc(C(=O)NC2=NCCS2)c(OC)c1` the Potency was 891 nM (active).
With `O=C(Nc1ccc(NC(=O)c2cccs2)cn1)c1ccco1` the Potency was 316 nM (active).
In the case of `CC(C)Nc1ccc(-n2nc3ccccc3[n+]2[O-])cc1`, the Potency is reported as 355 nM (active).
In the case of `CCOc1ccc(C(O)Cc2nc3ccccc3n2C)cc1` (centres undefined), the Potency is reported as “inactive”.
In the case of `O=C(CSc1nnc(N2CCOCC2)n1-c1cccc(F)c1)N1CCN(c2ccccn2)CC1`, the Potency is reported as “inactive”.
In the case of `CC(=O)Nc1ccc(NC(=O)COC(=O)c2ccccc2C(=O)c2ccccc2)cc1`, the Potency is reported as “inactive”.
For `COc1ccccc1-n1cnc2cc(C(=O)NCC3CCCO3)ccc21` (centres undefined), the Potency was “inactive”.
In the case of `Nc1ccc(-c2nnc(-c3ccccc3)o2)cc1`, the Potency is reported as 3160 nM (active).
With `CC[C@H](C)C(=O)N[C@H]1CCCN1C(=O)/C=C/c1ccccc1` the Potency was “inactive”.
For `CCN(CC)C(CNC(=O)CSc1nnnn1-c1cccc(F)c1)c1ccco1` (centres undefined), the Potency was “inactive”.
With `Cc1cccc(C)c1NC(=O)COC(=O)c1c(C)nn(-c2ccccc2)c1C` the Potency was “inactive”.
In the case of `NC(=O)NC(CC(=O)NNC(=O)c1ccccn1)c1ccc(Cl)cc1` (centres undefined), the Potency is reported as “inactive”.
With `COc1ccc2nc(NC3=NCN(CC4CCCO4)CN3)nc(C)c2c1` (centres undefined) the Potency was “inactive”.
In the case of `Cc1ccc(-c2noc(CN3CCN(Cc4ccccc4)CC3)n2)cc1`, the Potency is reported as “inactive”.
In the case of `CCOc1cc(NC(=O)Nc2ccccc2)c(OCC)cc1NC(=O)CC`, the Potency is reported as “inactive”.
In the case of `CC(C)C(NC(=O)c1c(F)cccc1F)C(=O)NCc1ccncc1` (centres undefined), the Potency is reported as “inactive”.
In the case of `CC(Sc1nnc(C2CC2)n1C1CC1)C(=O)Nc1ccc(C(N)=O)cc1` (centres undefined), the Potency is reported as “inactive”.
With `CNC(=S)N/N=C/c1ccc(N2CCOCC2)s1` the Potency was “inactive”.
For `Cc1ccccc1-c1cc(C(=O)NCC2CC2)n(CC2CC(c3cccnc3)=NO2)n1` (centres undefined), the Potency was “inactive”.
With `O=C(COC(=O)c1cc(=O)[nH]c2ccccc12)NCc1cccc(Cl)c1` the Potency was “inactive”.
In the case of `CN(C(=O)CSc1nnc(-c2n[nH]c3ccccc23)o1)c1ccccc1`, the Potency is reported as “inactive”.
In the case of `Cc1ccc(NS(=O)(=O)c2ccc(F)cc2)nc1`, the Potency is reported as “inactive”.
For `COc1c(Cl)cc(C(=O)Nc2ccc(Cl)cn2)cc1Cl`, the Potency was “inactive”.
With `CCc1cc(C(N)=O)c(NC(=O)c2ccc(OC)cc2)s1` the Potency was “inactive”.
With `c1csc(-c2cn3c(n2)SCC3)c1` the Potency was “inactive”.
In the case of `O=C(CN1C(=O)NC2(CCCCC2)C1=O)N1CCN(C(=O)c2cccs2)CC1`, the Potency is reported as “inactive”.
In the case of `COc1ccc(C2=NOC(COC(=O)c3ccc4ccccc4n3)C2)cc1` (centres undefined), the Potency is reported as “inactive”.
For `COc1ccc(CNc2nccs2)cc1`, the Potency was “inactive”.
In the case of `N#CC1(NC(=O)COC(=O)CSc2ccc(F)cc2)CCCCC1`, the Potency is reported as “inactive”.
In the case of `Cc1cc(C)nc(N2CCC(C(=O)Nc3ccc4c(c3)OCCO4)CC2)n1`, the Potency is reported as “inactive”.
In the case of `CC(=O)c1ccc(N2CCN(C(=O)c3ccc(Cl)c(S(=O)(=O)NC4CC4)c3)CC2)c(F)c1`, the Potency is reported as “inactive”.
With `Cc1ccc(C(=O)Oc2coc(CSc3nnc(NC(=O)c4cccs4)s3)cc2=O)cc1C` the Potency was “inactive”.
With `O=c1c(Cl)c(NC2CC2)cnn1-c1ccccc1` the Potency was “inactive”.
With `Cc1ccc(S(=O)(=O)N2CC(O)C[C@H]2C(=O)OCC(=O)Nc2ccc(N3CCOCC3)cc2)cc1C` (some centres undefined) the Potency was “inactive”.
In the case of `Cc1cc(C(=O)Nc2nnc(C3CC3)s2)c(C)s1`, the Potency is reported as 3550 nM (active).
With `COc1cc(OC)cc(-c2nc(=S)n3ccsc3n2)c1` the Potency was “inactive”.
In the case of `O=C1C=C(c2cccc(Cl)c2)C[C@@H](c2ccc(F)cc2)C1`, the Potency is reported as “inactive”.
In the case of `CC(OC(=O)/C=C/c1ccccc1)C(=O)Nc1ccc(C(N)=O)cc1` (centres undefined), the Potency is reported as “inactive”.
For `Cn1nccc1NS(=O)(=O)c1ccc(F)cc1`, the Potency was 0.3 nM (active).
In the case of `COc1ccc(Cc2nc3ccc(C(=O)NCC4CCOCC4)cc3o2)cc1OC`, the Potency is reported as “inactive”.
For `Cc1cc(C(=O)NNC(=S)Nc2ccccc2C)cs1`, the Potency was 3160 nM (active).
In the case of `O=C(OCC(=O)N1CCc2ccccc21)c1ccc([N+](=O)[O-])cc1`, the Potency is reported as “inactive”.
For `COc1ccc(C(=O)N/N=c2\oc3ccccc3cc2C(N)=O)cc1`, the Potency was “inactive”.
With `CCCCN(C(=O)c1nn(C)c(=O)c2ccccc12)c1c(N)n(CCC)c(=O)[nH]c1=O` the Potency was “inactive”.
In the case of `Cc1ccc(C(=O)NCC(c2cccs2)N(C)C)cc1S(=O)(=O)N1CCOCC1` (centres undefined), the Potency is reported as “inactive”.
For `CCn1c2ccc(F)cc2c2nnc(SCCN3CCOCC3)nc21`, the Potency was “inactive”.
For `Cc1[nH]c2ccccc2c1C(=O)C(C)Sc1nnc(C2CC2)o1` (centres undefined), the Potency was “inactive”.
With `CN(C)C(CNC(=O)c1ccc(OCc2cn3ccccc3n2)cc1)c1ccco1` (centres undefined) the Potency was “inactive”.
In the case of `CCc1ccc(CN(C)C(C)C(=O)Nc2ccc(S(=O)(=O)N3CCCC3)cc2)cc1` (centres undefined), the Potency is reported as “inactive”.
For `Cc1cc(NC(=O)CSc2nc3c(cc2C#N)CCCCC3)no1`, the Potency was 1410 nM (active).
With `O=C(OCC(=O)N1CCOCC1)c1ccc2ccccc2c1` the Potency was “inactive”.
For `O=C(Nc1ccccc1N1CCN(c2ccccc2)CC1)c1cccc(F)c1`, the Potency was “inactive”.
For `Cc1ccc(S(=O)(=O)N2CCCCC2)cc1C(=O)N1CCN(CCO)CC1`, the Potency was “inactive”.
In the case of `Cc1cccc(OCC(=O)NCC(=O)N/N=C/c2ccc(N(C)C)cc2)c1`, the Potency is reported as “inactive”.
For `O=C(NCCC1=CCCCC1)C1CCN(Cc2cnn(-c3ccccc3)c2-n2cccc2)CC1`, the Potency was “inactive”.
With `O=C(Nc1ccc(O)cc1)c1ccc(NC(=O)c2ccco2)cc1` the Potency was “inactive”.
In the case of `COc1ccc(Cl)cc1NC(=O)CN(C)C(=O)c1ccc2n[nH]nc2c1`, the Potency is reported as “inactive”.
With `Cc1ccccc1OCC(=O)Nc1ccc(S(=O)(=O)N2CCOCC2)cc1` the Potency was “inactive”.
With `COc1ccc(C(=O)/C=C/Nc2ccccn2)cc1` the Potency was 100 nM (active).
With `CCn1nc(C(=O)Nc2ccc(N3CCOCC3)cc2)c2ccccc2c1=O` the Potency was “inactive”.
